Hit rate of the full screen: of about 150,000 compounds, about 180 (0.12%) were called active. Where a call stands in place of a potency, no number is given. Roughly 6% stayed inconclusive and do not appear here. Calls follow the shape of the dose curve; as a rule, active = well fitted cell-killing curve with a large enough effect; inconclusive = small, poorly fitted or top-dose-only effect, or effect the other way; inactive = flat fitted curve, though single readings scatter. The sample as a whole holds a higher share of actives than the screen did.
Potency is read from the fitted curve at half-maximal effect.

This assay can be described thus: GF-AFC viability counterscreen for inhibitors of alpha-synuclein gene (SNCA) expression. Also: nearly all actives have a fitted effect of over 30% in size. The note with it: HEK-293-SNCA-luc viability, GF-AFC fluorescence, 24 h; series mostly up to 57.1 µM. An excerpt: Assay Submitter (PI): Daniel R. Scoles Ph.D.
Department of Neurology, University of Utah, Salt Lake City, Utah
Accumulation of alpha-synuclein is a main underlying pathological feature of Parkinson's disease (PD) and alpha-synucleinopathies, for which lowering expression of the alpha-synuclein gene (SNCA) is a potential therapeutic avenue. Using a cell-based luciferase reporter of SNCA expression we performed a quantitative high throughput screen (qHTS) of 155,885 compounds in dose response. The screening assay was generated using genome editing to insert the luciferase gene downstream and in frame of the SNCA gene in HEK-293 cells (1). A viability counterscreen using GF-AFC was used to eliminate cytotoxic and false positive compounds. After in silico analysis (clustering, removal of frequent hitter nuisance chemotypes), inhibitor compounds from the primary screen were selected for follow up and re-tested at 11-doses in the SNCA-luc cells (luciferase and GF-AFC confirmation), and in CMV-luc expressing cell line to flag general transcriptional repressors.
Described herein are the results of the GF-AFC viability counterscreen for SNCA inhibitors; inactivity (no decrease in fluorescence signal, not cytotoxic) is the desired output for this assay.
1. Dansithong, W., Paul, S., Scoles, D. R., Pulst, S. M., and Huynh, D. P. (2015) Generation of SNCA Cell Models Using Zinc Finger Nuclease (ZFN) Technology for Efficient High-Throughput Drug Screening. PLoS ONE 10, e0136930.
SEQUENCE No. (e.g., 1, 2, 3, etc.); […] (e.g., Cells, Incubation, Reagent, etc.); VALUE; DESCRIPTION
1; Cells; 4 uL; Dispense 1500 HEK-293-SNCA-luc cells/well into Greiner 1536-well white / solid bottom tissue culture treated plate. The plate was covered with metal lids with gas-exchange holes.
2; Incubate; 24 hours; Incubate at 37C, 5% CO2, 95% RH.
3; Compounds; 23 nL; Compounds and controls were transferred via a Kalypsys Pin Tool (Wako USA) equipped with a 1536-slotted pin array. The plate was covered with metal lids with gas-exchange holes.
4; Incubate; 24 hours; Incubate at 37C, 5% CO2, 95% RH.
5; Dispense; 1 uL; Dispense Gly-Phe-7-amino-4-trifluoromethylcoumarin (GF-AFC, prepared at 125 uM in PBS) was added. The plate was covered with metal lids with gas-exchange holes.
6; Incubate; 30 min; Incubate at 37C, 5% CO2.
7; Detector; Fluorescence; Measure fluorescence with ViewLux microplate reader (PerkinElmer) equipped with 405/10 excitation and 540/25 emission filters.
8; Dispense; 3 uL; Dispense ONE-Glo ([…]) lucifase detection reagent was added to each well. Plates were covered with metal lids with gas-exchange holes.
9; Incubate; 15 min; Incubate at room temperature.
10; Detector; Luminescence; Measure luminescence with ViewLux microplate reader (PerkinElmer) equipped with clear filters.
NOTES (numbers refer to sequence above)
1; HEK-293-SNCA-luc were cultured and suspended in phenol-red free DMEM (4.5 g/L glucose, 25 mM HEPES, cat #21063 (Thermo)).
3; Compounds were added to the assay plate in an 11-point intra plate dose response, 1:3 titration in DMSO with a final concentration range of […]. Vehicle-only plates, with DMSO being pin-transferred to every well, were inserted at the beginning of screening runs to confirm expected assay performance. Activity was normalized to wells containing medium only (-100% activity, full inhibition) and SNCA-luc cells treated with DMSO vehicle control (0% activity), contained on the same plate as test samples.
10; Signals were analyzed, and dose-response curves were fit using the Hill equation. Compounds in curve classes -1.1, -1.2, -2.1, -2.2 in the SNCA-luc assay were considered active. Compounds were eliminated from further consideration if also active (curve class -1.1, -1.2, -1.3, -1.4, -2.1, -2.2, -2.3, -2.4) in the GF-AFC cytotoxicity assay.
(In general: The purpose of a counterscreen is to sort out artefacts and off-target activity.)
As for `Cc1ccc(F)cc1S(=O)(=O)N1CCC(OC2CCN(Cc3ccccc3)CC2)CC1`, the Potency result is “inactive”.
The same measure, in the same setting: the result for `O=C(c1ccc2c(c1)OCO2)N1CCC2(CC1)NC(=O)N(c1ccccc1)N2` reads “inactive”; that for `COc1cccc(-c2cc(C3CCN(C(=O)Nc4ccccc4C)CC3)[nH]n2)c1`, “inactive”; that for `O=C(NCc1cccc(C(F)(F)F)c1)c1nn(CCOc2ccccc2)c2c1CNCC2`, “inactive”.
On the same count and under the same terms, next, `O=C(Cc1cccc(F)c1)N1CCC2(CCC2N2CCOCC2)CC1` (stereo not drawn): “inactive”; `COc1cccc(-c2cccc(CN3CCCC3C(=O)NCC(C)C)c2)c1` (stereo not drawn): “inactive”; `Cc1ccc(CSc2oc(-c3cccs3)nc2S(=O)(=O)c2ccc(C)cc2)cc1`: “inactive”.
For the molecule `COc1ccccc1-c1nc(C(=O)NCc2cccs2)n2ccncc12`, the Potency entry is “inactive”.
Same read-out and setting: next, `COc1cccc(CNC(=O)c2cn3cc(-c4ccc(C)cc4)sc3n2)c1`: “inactive”; `O=C1[C@H]2CN(Cc3ccccc3F)C[C@H]2C(=O)N1CCN1CCc2ccccc2C1`: “inactive”; `COc1ccc(C)cc1NC(=O)Nc1cccc(-c2ccc(N3CCCCC3)nn2)c1`: “inactive”.
On the same count and under the same terms, next, `OC1CN(Cc2ccccc2)CCN(C2CCN(c3ccccc3F)CC2)C1` (stereo not drawn): “inactive”.
In the case of `COc1cccc([C@@H]2CN(C(=O)CCCn3cnnn3)C[C@H]2C(=O)O)c1`, the Potency entry was “inactive”.
For the molecule `COCCC1(NS(C)(=O)=O)CCN(C(=O)c2ccc(OC)nc2OC)CC1`, the Potency entry is “inactive”.
Same read-out and setting: the result for `COc1nc2nc(CC3CC3)n(C)c2cc1-c1cccc(NC(C)=O)c1` reads “inactive”.
On the same count and under the same terms, next, `COc1ccc(NC(=O)C2(C)CN(C)Cc3ccc(Nc4cccc(OC)c4)nc32)cc1` (stereo not drawn): “inactive”.
On the same count and under the same terms, the result for `COc1ccc(-n2c(=O)c(C(=O)Nc3ccccc3Cl)nc3cccnc32)cc1` reads “inactive”.
Turning to `O=C(Nc1ccc(Cl)cc1)NC1CCN(C(=O)c2ccc(-c3cncnc3)cc2)CC1`, the activity change, negative = cytotoxicity is 0.645% [at 12.5 µM] (inactive).
For the molecule `COc1ccc(-c2noc(C(=O)O)c2[C@@H](C)NS(=O)(=O)c2ccccc2)cc1`, the Potency result is “inactive”.
On the same count and under the same terms, the result for `O=C(c1ccc(F)cc1)N1CCC(C(=O)N2CCC(c3ccccc3)CC2)CC1` reads “inactive”.
Same read-out and setting: next, `CN(C)c1cccc(-c2cnc(Nc3ccc(N4CCOCC4)cc3)c3c2CCO3)c1`: “inactive”; `Cc1ccc(NC(=O)Cn2ccn3nc4c(c3c2=O)CCCCC4)cc1`: “inactive”.
As to `CN(C)C[C@@H]1CN(S(C)(=O)=O)C[C@H]1NC(=O)c1nn(C)c2ccccc12`, the Potency result is “inactive”.
The same measure, in the same setting: next, `CC1=C[C@@H](CN2CCC(O)CC2)[C@H](C(C)C)C[C@H]1Cc1nnc(-c2ccccc2F)o1`: “inactive”; `O=C(NCc1ccco1)[C@@H]1Cc2nc[nH]c2CN1CCCc1ccccc1`: “inactive”.
On the same count and under the same terms, the result for `Cc1nc(N2CCCCC2)ncc1C(=O)N1CCC2(CCCNC2=O)C1` (stereo not drawn) reads “inactive”; that for `CN1CCC2(CC1)Cc1ccccc1CN(C(=O)c1cccc(Cl)c1)C2`, “inactive”; that for `COc1ccc(S(=O)(=O)N2C[C@@H]3C[C@H](C2)c2c(NC(=O)C4CCCCC4)ccc(=O)n2C3)cc1`, “inactive”.
Still for that read-out and setting: the result for `CCCCN(CC#Cc1ccccc1)C(=O)c1cc(=O)n(C)c(=O)n1C` reads “inactive”; that for `CN(C)C[C@@H]1CN(Cc2cccnc2)C[C@H]1NC(=O)Cc1cccc(F)c1`, “inactive”.
With `O=C(C1CCCC1)N1CCc2nc(C3CC3)nc(-c3ccc(O)cc3)c2C1`, the Potency entry was “inactive”.
Still for that read-out and setting: next, `CC1=C[C@@H](CNS(C)(=O)=O)[C@H](C(C)C)C[C@H]1Cc1nnc(-c2ccncc2)o1`: “inactive”; `O=C1CCC2(C(=O)NCc3cccc(F)c3)CCC=C2N1C1CCCC1` (stereo not drawn): “inactive”.
The same measure, in the same setting: next, `O=C(NCc1ccccc1F)c1nc2cccnc2n(C2CC2)c1=O`: “inactive”; `CC1=C[C@@H](CNC2CC2)[C@H](C(C)C)C[C@H]1Cc1nnc(-c2ccc(C)cc2)o1`: 35.5 µM (active); `CC(=O)NC[C@H]1COCc2nc3cc(NC(C)=O)ccc3n21`: “inactive”.
Same read-out and setting: next, `c1cnc2nc(C3CCN(C4CCCCC4)C3)[nH]c2c1` (stereo not drawn): “inactive”; `COC(=O)CNC(=O)C1CCCN1Cc1ccc(-c2cc(C)cc(C)c2)cc1` (stereo not drawn): “inactive”.
With `O=C(NCC1CC1)c1coc(COc2ccc3c(c2)C(c2cccc(F)c2)N(C(=O)C2CC2)CC3)n1` (stereo not drawn), the Potency entry was “inactive”.
In the case of `COc1ccc2c(c1)OCC(C(=O)NCc1cc3cc(OC)ccc3[nH]1)C2` (stereo not drawn), the Potency entry is “inactive”.
On the same count and under the same terms, next, `CC1=C[C@@H](CNC(C)C)[C@H](C(C)C)C[C@H]1Cc1nnc(-c2ccncc2)o1`: “inactive”; `COc1ccc(NC(=O)N2CCCC(Cc3noc(-c4ccccc4)n3)C2)cc1` (stereo not drawn): “inactive”; `COc1ccc(NC(=O)N[C@H]2[C@H](O)[C@@H](N3CCN(c4ccccc4)CC3)[C@@H]3OC[C@H]2O3)cc1`: “inactive”.
